{"source": "PubChem BioAssay AID2384", "about": "(Southern Research Specialized Biocontainment Screening …, 2010)", "note": "In all, about 2,300 compounds went through this assay and about 1,100 (48%) were called active. The set was probably picked from earlier hits. The list shows a part of the results. Results with a measured potency or affinity are listed apart. Unmarked numbers belong to inactive results. No rule for the calls is given here."}
{"assay": "inhibitors in S. typhi counter-screen strain, dose response, counter-screen for PhoP regulon inhibitor project, fluorescence, 4 h (AID 2384)", "conditions": "S. typhi GFP reporter counter-screen; series mostly up to 150 µM; inhibition: at the top concentration", "units": {"inhibition": "%"}}
{"smiles": "O=C(Cn1nc(Cc2ccncc2)c2ccccc2c1=O)Nc1cccnc1Cl", "inhibition": 2.79}
{"smiles": "CCCN(C(=O)CSc1nc2ccccc2n1CC)C1CCS(=O)(=O)C1", "note": "(configuration not stated)", "inhibition": 28.5}
{"smiles": "O=C(Nc1ccc2c(c1)OCCO2)C1CCCN1C(=O)Nc1ccc(F)cc1", "note": "(configuration not stated)", "inhibition": -2.19}
{"smiles": "c1cnc2nc(-c3ccc4c(c3)OCO4)cn2c1", "inhibition": -13.7}
{"smiles": "Clc1ccc(Cn2cccc2C2=NCCO2)cc1", "inhibition": -22.6}
{"smiles": "COc1ccc(-c2nnc(SC(C)C(=O)Nc3nccs3)n2Cc2ccccc2)cc1OC", "note": "(configuration not stated)", "inhibition": -3.63}
{"smiles": "CN(C)C(=O)CSc1nnc(Cc2ccc([N+](=O)[O-])cc2)o1", "inhibition": -7.9}
{"smiles": "COc1ccc(N(CC(=O)N2c3ccccc3CC2C)S(=O)(=O)c2c(C)noc2C)cc1", "note": "(configuration not stated)", "inhibition": -2.81}
{"smiles": "Cc1oc(/N=C/c2ccc(O)cc2O)c(C#N)c1C", "inhibition": -15.2}
{"smiles": "Cc1cc(Cl)ccc1OCC(=O)N/N=C/c1ccncc1", "inhibition": 26}
{"smiles": "O=C(N/N=C/c1ccc(O)cc1O)C(=O)N/N=C/c1ccc(O)cc1O", "inhibition": -70.2}
{"smiles": "CCOC(=O)c1[nH]c2ccc(Cl)cc2c1NC(=O)c1nonc1C", "inhibition": -11.4}
{"smiles": "Cc1ccc(/C=N/NC(=O)Cc2cccn2C)cc1", "inhibition": 6.57}
{"smiles": "O=C(N/N=C/c1ccc(N2CCOCC2)cc1)c1ccc(O)cc1", "inhibition": 20.5}
{"smiles": "CN(CC(=O)Nc1ccc(F)c(F)c1F)c1cnccn1", "inhibition": 30.9}
{"smiles": "C[C@@H](NC(=O)[C@@H]1Cc2ccccc2CN1)C(=O)NCC1CCCO1", "note": "(some centres not stated)", "inhibition": -13}
{"smiles": "CCCOc1ccc(C2C(C(=O)c3ccc(C)o3)=C(O)C(=O)N2CCCn2ccnc2)cc1", "note": "(configuration not stated)", "inhibition": 2.87}
{"smiles": "C=CCNc1nc(-c2ccccc2)nc(-n2ccnc2)n1", "inhibition": -14.9}
{"smiles": "c1ccc2c(c1)CCN(c1nc3ccccc3n3cnnc13)C2", "inhibition": -15.8}
{"smiles": "CC1(NC(=O)NCCCCCCNC(=O)NC2(C)CCS(=O)(=O)C2)CCS(=O)(=O)C1", "note": "(configuration not stated)", "inhibition": -10.2}
{"smiles": "O=c1[nH]n(-c2ccccc2)c(=O)c2ccccc12", "inhibition": 3.81}
{"smiles": "O=c1c2ccccc2[nH]c2ccc(F)cc12", "inhibition": 4.1}
{"smiles": "COc1ccc(N=Cc2c(O)n(CC3CCCO3)c(=O)[nH]c2=O)cc1", "note": "(configuration not stated)", "inhibition": 9.18}
{"smiles": "Cc1cccc(N2CCN(C(=O)C3CCN(c4nnc(-n5cccc5)s4)CC3)CC2C)c1", "note": "(configuration not stated)", "inhibition": -25.6}
{"smiles": "Cc1nn(C)c(C)c1NC(=O)c1ccc(S(=O)(=O)N(C)C)cc1", "inhibition": 4.22}
{"smiles": "Cc1cc(-c2nc3ccccc3o2)c2ccccc2n1", "inhibition": 0.36}
{"smiles": "CC(C)(C)Nc1c2ccccc2nc2ccccc12", "inhibition": 32.2}
{"smiles": "COc1ccccc1Nc1cc(C(=O)NCc2cccnc2)c2ccccc2n1", "inhibition": -19.1}
{"smiles": "CC(=O)c1sc2nc(=O)c(C)nn2c1C", "inhibition": -20.6}
{"smiles": "CCOC(=O)C(CC)Sc1ccc2nnc(-c3cccnc3)n2n1", "note": "(configuration not stated)", "inhibition": -8.08}
{"smiles": "COC(=O)c1cc2oc(C)cc2n1CC(=O)Nc1ccc(C)c(C)c1", "inhibition": -13.2}
{"smiles": "Cc1onc(-c2ccccc2Cl)c1C(=O)NNC(=O)C1CCN(Cc2ccccc2)CC1", "inhibition": -18.2}
{"smiles": "CCCNC(=O)C1CCN(c2ccc(S(=O)(=O)N3CCOCC3)cc2Cl)CC1", "inhibition": -33.2}
{"smiles": "CCn1c(-c2cccc(Br)c2)n[nH]c1=S", "inhibition": 12.4}
{"smiles": "COC(=O)CNC(=O)c1ccc(=O)oc1", "inhibition": -10}
{"smiles": "COc1ccc(Cl)cc1N(C)C(=O)CCNC(=O)Cn1cnc2ccccc2c1=O", "inhibition": 11}
{"smiles": "O=C(NCC1CC1)Nc1cccs1", "inhibition": 9.59}
{"smiles": "Oc1ccc(-c2nc3ncccn3c2Nc2ccc3c(c2)OCCO3)cc1", "inhibition": 11.8}
{"smiles": "COc1ccccc1NC(=O)CN1CCN(c2ccccc2)CC1", "inhibition": -5.44}
{"smiles": "COc1ccccc1NC(=O)Cn1cnc2c(nnn2-c2ccc(C)cc2)c1=O", "inhibition": 7.57}
{"smiles": "CCN(CC)CCN(C(=O)c1cccc([N+](=O)[O-])c1)c1nc2ccc(OC)cc2s1", "inhibition": 39.5}
{"smiles": "COc1ccc2nc(NC(=O)Nc3ccccc3)sc2c1", "inhibition": -19.3}
{"smiles": "O=C(N/N=C/c1ccc(-c2ccc(Br)cc2)o1)c1ccc2c(c1)OCO2", "inhibition": -16.7}
{"smiles": "Cc1nc(C)c(-c2ccc(SCc3ccccc3C)nn2)s1", "inhibition": -5.23}
{"smiles": "CCCC(=NCc1ccccc1)C1=C(O)C(C(=O)OC)C(C)(C)CC1=O", "note": "(configuration not stated)", "inhibition": 7.33}
{"smiles": "Cc1noc(C)c1CCC(=O)N1CCCC(CCC(=O)NCc2ccc(F)c(F)c2)C1", "note": "(configuration not stated)", "inhibition": -3.73}
{"smiles": "CC(C)CNC(CC(=O)O)c1ccccc1", "note": "(configuration not stated)", "inhibition": 1.77}
{"smiles": "CCc1c(C)n([O-])c2c([n+]1=O)CCCCC2", "inhibition": -29.8}
{"smiles": "COCc1cc(=O)n2[nH]c(C)nc2n1", "inhibition": 15.9}
{"smiles": "O=C(CN1C2=NCCN2c2ccccc21)c1ccco1", "inhibition": 13}
{"smiles": "O=C(CC1(O)C(=O)Nc2ccc(Br)cc21)c1ccc2c(c1)OCO2", "note": "(configuration not stated)", "inhibition": -17.7}
{"smiles": "COc1ccc(NS(=O)(=O)c2cc(NC(=O)c3ccc(C)s3)ccc2N2CCOCC2)cc1", "inhibition": 11.5}
{"smiles": "CCOc1ccc(-c2c[n+]3c(n2-c2ccccc2)CCCCC3)cc1", "inhibition": 5.49}
{"smiles": "COc1ccc(C2C(C#N)=C(N)Oc3n[nH]c(C)c32)cc1CSc1ccccn1", "note": "(configuration not stated)", "inhibition": 30.4}
{"smiles": "CCCCc1cc(=O)oc2cc(C)c(CN3CCCC3)c(O)c12", "inhibition": 4.75}
{"smiles": "CC(C)c1ccc2oc(=O)cc(CN3CCN(c4ccc(F)cc4)CC3)c2c1", "inhibition": -10.1}
{"smiles": "CCN(CC)CCOC(=O)c1ccc(N/C=C(/C#N)c2nc(-c3ccc(OC)c(OC)c3)cs2)cc1", "inhibition": -49.6}
{"smiles": "O=C(CSC1=NCCS1)Nc1nc2c(s1)CCCC2", "inhibition": -13.1}
{"smiles": "O=C(CSc1cccc2cccnc12)Nc1ccc(S(=O)(=O)N2CCOCC2)cc1", "inhibition": 0.8}
{"smiles": "CC(=O)Nc1cc(-c2ccc(Cl)cc2)[nH]n1", "inhibition": 14.5}
{"smiles": "CC(=O)c1c(C)nc(-c2cccc([N+](=O)[O-])c2)n1O", "inhibition": 13.7}
{"smiles": "Cc1ccc(C(=O)NCC(=O)NCCc2ccc(S(N)(=O)=O)cc2)s1", "inhibition": -6.17}
{"smiles": "N#Cc1nc(COc2ccc(Br)cc2)oc1NCCCn1ccnc1", "inhibition": 39.4}
{"smiles": "O=C1CCCN1c1ccc(CNS(=O)(=O)c2ccc(F)cc2)cc1", "inhibition": 17.6}
{"smiles": "COc1ccccc1C(=O)Nc1nnc(-c2ccc(Cl)cc2)o1", "inhibition": 33.4}
{"smiles": "COc1cccc(-c2nc(CS(=O)CC(=O)NCCCOC(C)C)c(C)o2)c1", "note": "(configuration not stated)", "inhibition": -12}
{"smiles": "COc1ccc(S(=O)(=O)NCCSCc2ccco2)cc1Cl", "inhibition": 15.2}
{"smiles": "Cn1c(N/N=C/c2c[nH]c3ccccc23)nc2ccccc21", "inhibition": 15.1}
{"smiles": "COc1cc(C(=O)N/N=C/c2coc3ccccc3c2=O)cc(OC)c1OC", "inhibition": 37.1}
{"smiles": "O=C(N/N=C\\c1c[nH]c2ccccc12)c1ccc(O)cc1", "inhibition": 37}
{"smiles": "O=C1CC(=O)CC(c2ccco2)C1", "inhibition": -5.92}
{"smiles": "FC(F)Oc1ccc(NC(=S)NCc2nc3ccccc3[nH]2)cc1", "inhibition": 6.2}
{"smiles": "Cc1nn(-c2ccccc2)c(C)c1/C=N/n1c(-c2ccc(C(C)(C)C)cc2)n[nH]c1=S", "inhibition": -19.4}
{"smiles": "O=C1CCCN1CCC1CCN(C2CC(=O)N(c3ccc(Cl)cc3)C2=O)CC1", "note": "(configuration not stated)", "inhibition": 21.5}
{"smiles": "COc1ccc(C(=O)Oc2ccc(/C=N/O)cc2)cc1", "inhibition": 18.4}
{"smiles": "COc1ccc(-c2cc(=NCC(=O)O)c3ccccc3o2)cc1", "inhibition": 10.1}
{"smiles": "CCCC1=C(C(=O)OCC)C(c2ccc(O)cc2)n2ncnc2N1", "note": "(configuration not stated)", "inhibition": 4.74}
{"smiles": "Cc1cc2ccccc2c(=O)n1CC(=O)NCCC1=CCCCC1", "inhibition": 14.6}
{"smiles": "Cc1ccccc1C(=O)c1cccn1CC(=O)NCCC1=CCCCC1", "inhibition": 10.5}
{"smiles": "Cc1nc(C)c(-c2ccc(SCc3ccccc3F)nn2)s1", "inhibition": -11.1}
{"smiles": "O=C(O)c1cn(-c2ccc(F)cc2)c2cc(Cl)c(F)cc2c1=O", "inhibition": 22.6}
{"smiles": "COC(=O)C(O)(c1c(C)[nH]n(-c2ccccc2)c1=O)C(F)(F)F", "note": "(configuration not stated)", "inhibition": 29.5}
{"smiles": "CN(C)C(=O)COC(=O)/C=C/c1ccccc1[N+](=O)[O-]", "inhibition": 0.25}
{"smiles": "COc1ccccc1Oc1coc2c(CN3CCN(C)CC3)c(O)ccc2c1=O", "inhibition": -13.2}
{"smiles": "CCCC(c1nnnn1Cc1ccc(OC)cc1)N1CCN(c2ccccc2OC)CC1", "note": "(configuration not stated)", "inhibition": -22.1}
{"smiles": "Cc1nc2scc(C)n2c(=O)c1S(=O)(=O)N1CCN(c2cccc(C(F)(F)F)c2)CC1", "inhibition": -29.1}
{"smiles": "O=c1cc(-c2ccccc2)nc(N2CCN(Cc3ccccc3)CC2)[nH]1", "inhibition": 10}
{"smiles": "CCCCCN1C(=O)/C(=C/c2c(N3CCc4ccccc4C3)nc3ccccn3c2=O)SC1=S", "inhibition": -24.1}
{"smiles": "Cc1ccc(-n2ncc3c(=O)[nH]cnc32)c(C)c1", "inhibition": 8.53}
{"smiles": "CCCCN(CCCC)CCNC(=O)CSCc1ccc(C)cc1", "inhibition": 10.3}
{"smiles": "COc1ccc(N2C(=O)CC(N3CC=C(c4ccccc4)CC3)C2=O)cc1", "note": "(configuration not stated)", "inhibition": -11.4}
{"smiles": "Brc1ccc2c(c1)CN1CCCC1=N2", "inhibition": 15}
{"smiles": "CC(C)[C@@H](C(=O)NC1CCCC1)N1C(=O)N2CCc3c([nH]c4ccccc34)[C@@]2(C)C1=O", "inhibition": -11.3}
{"smiles": "O=C(N/N=C/c1ccc(F)c(F)c1)c1cc2c(s1)-c1ccccc1CC2", "inhibition": 15}
{"smiles": "COc1cccc(CNC23CC4CC(CC(C4)C2)C3)c1OCc1ccccc1", "inhibition": -6.35}
{"smiles": "COc1cc(CNc2ccc(N3CCN(C(C)=O)CC3)cc2)ccc1OCc1ccccc1", "inhibition": 15.1}
{"smiles": "COc1ccc(Cl)cc1NC(=O)c1cc(-c2ccccc2)on1", "inhibition": -21.2}
{"smiles": "O=c1c2ccccc2nc(-c2ccoc2)n1CCc1ccccc1", "inhibition": 13.3}
{"smiles": "CCc1nc(SCC(=O)NCCc2ccccc2)c2c(=O)n(C)c(=O)n(C)c2n1", "inhibition": 16.1}
{"smiles": "Cn1c(=O)c2c(nc(Br)n2CCSc2nc3ccccc3o2)n(C)c1=O", "inhibition": -4.7}
{"smiles": "CC1(C)CC(CCNC(=O)c2ccc(-n3cnnn3)cc2)CC(C)(C)N1", "inhibition": -4.51}
{"smiles": "COc1ccc(C(=O)Nc2cc3c(cc2OC)CCCC3)cc1Br", "inhibition": -5.19}
{"smiles": "Nn1cnnc1SCC(=O)Nc1ccc(C2CCCCC2)cc1", "inhibition": 27.5}
{"smiles": "c1ccc(-c2nc(NC3CC3)nc(-n3ccnc3)n2)cc1", "inhibition": -18.3}
{"smiles": "O=C(Nc1ccc2c(c1)nc1n2CCN(Cc2ccccc2)C1)c1cccs1", "inhibition": 23.8}
{"smiles": "Cc1ccccc1Oc1ccc(Oc2ccccc2C)nn1", "inhibition": -7.56}
{"smiles": "CC1CCN(C(=O)C2CCCN(S(C)(=O)=O)C2)CC1", "note": "(configuration not stated)", "inhibition": -2.71}
{"smiles": "C[N+]1(C)C2CCC1CC(OC(=O)c1ccccc1)C2", "note": "(configuration not stated)", "inhibition": 1.68}
{"smiles": "CN(C)C=NC(=O)c1cc(C(=O)c2ccc(Cl)cc2Cl)c[nH]1", "inhibition": 29.9}
{"smiles": "CCN(CC)C(=O)C1CCN(Cc2ccc(Br)cc2)CC1", "inhibition": 11.4}
{"smiles": "COc1ccc(N2C3=C(CC4=C2CC(C)(C)CC4=O)C(=O)CC(C)(C)C3)cc1", "inhibition": 14.8}
{"smiles": "COc1ccc(Cl)cc1NC(=O)CN(C)CC(=O)Nc1ccccc1C(F)(F)F", "inhibition": 9.99}
